Assay results published in PubChem BioAssay (EPA / NIEHS).
Activity calls are given as the source filed them. The calls were made as follows: active = hit-call score of the fitted dose curve at least 0.9, where 1 is the maximum; inactive = score below 0.9.

Assay: ATG_M_61_CIS: Attagene CIS-FACTORIAL HepG2 Assay for M61 Transcription Factor (Internal Marker) (AID 2282937)
Details: HepG2 Attagene CIS-FACTORIAL M61 internal marker reporter; actives raise or lower the signal
Description: ATG_CIS is a cell-based, multiplexed-readout assay that uses HepG2, a human liver cell line, with measurements taken at 24 hours after chemical dosing in a 24-well plate.ATG_M_61_CIS is one of 52 assay component(s) measured or calculated from the ATG_CIS assay. It is designed to make measurements of mRNA induction, a form of inducible reporter, as detected with fluorescence intensity signals by Reverse transcription polymerase chain reaction (RT-PCR) and Capillary electrophoresis technology.Data from the assay component ATG_M_61_CIS was analyzed into 1 assay endpoint. This assay endpoint, ATG_M_61_CIS, was analyzed with bidirectional fitting relative to DMSO as the negative control and baseline of activity. Using a type of inducible reporter, measures of mRNA for gain or loss-of-signal activity can be used to understand the background control at the transcription factor-level as they relate to the gene . Furthermore, this assay endpoint can be referred to as a secondary readout, because this assay has produced multiple assay endpoints where this one serves a background control function. To generalize the intended target to other relatable targets, this assay endpoint is annotated to the background measurement intended target family, where the subfamily is internal marker.
Human liver HepG2 cells are transiently transfected with multiple reporter transcription units (MRTUs) in 6-well plates using FuGene 6 reagent (Roche; 3 ml FuGene/1 mg DNA). The MRTU constructs are regulated by a cis-regulating element (promoter). […] A major difference between the CIS and TRANS system is that in CIS activities of endogenous TFs are measured, whereas the TRANS assay evaluates changes in activities of exogenous, chimeric NR-Gal4 proteins. […] At the end of 24 hour incubation, total RNA was isolated using TriZol reagent (Invitrogen). The isolated RNA is then reverse-transcribed using oligo(dT) primer and Mo-MLV reverse transcriptase (Invitrogen) with DNAse I (Ambion) treatment for 30 min. The one-tenth of the produced cDNA was amplified by PCR using Taq DNA polymerase (Invitrogen) and two reporter sequence-specific primers. The PCR products were fluorescently labeled by primer extension with 6-arboxyfluorescein (6-FAM) 5'-labeled reporter sequence-specific primer (2 min at 95 C, 20 s at 68 C and 10 min at 72 C) and these products were digested with 5U of HpaI (New England Biolabs) for 2h at 37 C. The fragments were purified using Qiaquick PCR columns (Qiagen), analyzed on an ABI 3130xL genetic analyzer (Applied Biosystems) with peak positions identified by using a set of X-rhodamine (ROX)-labeled MapMarker1000 molecular weight standards (BioVentures). The raw capillary electrophoresis data was processed using Attagraph software (Attagene).

**Q.** With `OCCCO` as the compound, how does the outcome read?
**A.** inactive

**Q.** With `CCCCCCCCCCCCOCCOS(=O)(=O)O` as the compound, how does the outcome read?
**A.** inactive

**Q.** For `CC(O)CN` (stereo not given), which outcome is on record?
**A.** inactive

**Q.** Which outcome does the source give for `CN(C)C(=O)Nc1ccccc1` here?
**A.** inactive

**Q.** Which outcome does the source give for `CCCCCCCCCCCCOC(C)=O` here?
**A.** inactive

**Q.** With `CCC(=O)OCC=Cc1ccccc1` as the compound, how does the outcome read?
**A.** inactive

**Q.** Which outcome does the source give for `c1ccc(OCCOc2ccccc2)cc1` here?
**A.** inactive

**Q.** With `O=Cc1ccccc1O` as the compound, how does the outcome read?
**A.** inactive

**Q.** Which outcome does the source give for `CC1=CCC(C(C)(C)O)CC1` (stereo not given) here?
**A.** inactive

**Q.** With `CCC=C(C)C=O` as the compound, how does the outcome read?
**A.** inactive

**Q.** Which outcome does the source give for `CCC(CC)CO` here?
**A.** inactive

**Q.** Which outcome does the source give for `N#CCCNCCC#N` here?
**A.** inactive

**Q.** For `CCNC(=S)NCC`, which outcome is on record?
**A.** inactive

**Q.** For `CCCCCCCCCOS(=O)(=O)O`, which outcome is on record?
**A.** inactive

**Q.** For `CCOC(=O)CCCCCCCCC(=O)OCC`, which outcome is on record?
**A.** inactive

**Q.** For `CC(C)=CCCC(C)=CC(=O)O`, which outcome is on record?
**A.** inactive

**Q.** With `CC(C)(CO)CO` as the compound, how does the outcome read?
**A.** inactive

**Q.** With `O=C1CCC(=O)N1` as the compound, how does the outcome read?
**A.** inactive

**Q.** Which outcome does the source give for `CCCc1ccc(N)cc1` here?
**A.** inactive

**Q.** Which outcome does the source give for `O=C(O)CS` here?
**A.** inactive

**Q.** With `CCCCCCCCCCOC(=O)c1ccccc1C(=O)OCCCCCCCC` as the compound, how does the outcome read?
**A.** inactive

**Q.** Which outcome does the source give for `CC(C)N1C(=O)c2ccccc2C1=O` here?
**A.** inactive

**Q.** Which outcome does the source give for `CCOC(=O)CC1(C)OCC(C)O1` (stereo not given) here?
**A.** inactive

**Q.** With `CCCC1CCOC(C)S1` (stereo not given) as the compound, how does the outcome read?
**A.** inactive

**Q.** Which outcome does the source give for `CCOC(=O)CC(C)C` here?
**A.** inactive

**Q.** For `CC=CC(=O)C1=C(C)C=CCC1(C)C`, which outcome is on record?
**A.** inactive

**Q.** With `C=C(C)C(=O)OCCOCCOC(=O)C(=C)C` as the compound, how does the outcome read?
**A.** inactive

**Q.** Which outcome does the source give for `CC(=O)OC(C)(C)C` here?
**A.** inactive

**Q.** For `COc1ccccc1O`, which outcome is on record?
**A.** inactive

**Q.** Which outcome does the source give for `NC(=O)c1c(Cl)cccc1Cl` here?
**A.** inactive

**Q.** With `CCCCCCCCCCCCN1CCOCC1` as the compound, how does the outcome read?
**A.** inactive

**Q.** With `COc1ccccc1NC(=O)CC(C)=O` as the compound, how does the outcome read?
**A.** inactive

**Q.** Which outcome does the source give for `CCCCCCCCOC(C)=O` here?
**A.** inactive

**Q.** For `Nc1ccc(O)c(N)c1`, which outcome is on record?
**A.** inactive

**Q.** Which outcome does the source give for `C=C1CC[C@H]2O[C@]2(C)CC[C@@H]2[C@@H]1CC2(C)C` here?
**A.** inactive

**Q.** For `O=S(=O)(O)CCCN1CCOCC1`, which outcome is on record?
**A.** inactive

**Q.** For `CN(C)c1ccc(C=O)cc1`, which outcome is on record?
**A.** inactive

**Q.** With `C1CCCNCC1` as the compound, how does the outcome read?
**A.** inactive

**Q.** Which outcome does the source give for `CN(C)CCC=C1c2ccccc2CCc2ccccc21` here?
**A.** inactive

**Q.** For `c1ccc(Sc2ccccc2)cc1`, which outcome is on record?
**A.** inactive
